This is an account of results in the supplement of paper PMC7724964.

Sequences and labels used below:
T1: GGA1 1-157 VHS (domain begin residue: 1, domain end residue: 157), Q9UJY5
T1 chain: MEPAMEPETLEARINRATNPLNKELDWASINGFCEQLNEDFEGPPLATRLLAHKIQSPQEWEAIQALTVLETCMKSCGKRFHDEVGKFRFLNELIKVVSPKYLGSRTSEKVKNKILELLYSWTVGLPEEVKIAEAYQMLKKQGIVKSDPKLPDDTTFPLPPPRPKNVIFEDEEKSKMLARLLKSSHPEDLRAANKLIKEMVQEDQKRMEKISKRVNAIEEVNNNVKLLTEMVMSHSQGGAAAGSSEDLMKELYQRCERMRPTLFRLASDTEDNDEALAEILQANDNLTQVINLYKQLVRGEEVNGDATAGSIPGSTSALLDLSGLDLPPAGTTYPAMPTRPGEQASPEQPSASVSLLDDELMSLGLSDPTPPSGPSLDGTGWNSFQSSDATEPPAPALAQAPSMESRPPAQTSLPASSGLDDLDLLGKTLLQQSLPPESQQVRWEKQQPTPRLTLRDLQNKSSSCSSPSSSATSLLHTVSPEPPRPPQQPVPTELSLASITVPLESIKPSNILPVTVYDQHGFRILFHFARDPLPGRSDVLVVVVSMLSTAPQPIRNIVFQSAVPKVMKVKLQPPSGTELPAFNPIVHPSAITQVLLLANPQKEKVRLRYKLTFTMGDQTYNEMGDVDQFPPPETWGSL

T2: GIGYF2 507-602 GYF (domain begin residue: 507, domain end residue: 602), Q6Y7W6
T2 chain: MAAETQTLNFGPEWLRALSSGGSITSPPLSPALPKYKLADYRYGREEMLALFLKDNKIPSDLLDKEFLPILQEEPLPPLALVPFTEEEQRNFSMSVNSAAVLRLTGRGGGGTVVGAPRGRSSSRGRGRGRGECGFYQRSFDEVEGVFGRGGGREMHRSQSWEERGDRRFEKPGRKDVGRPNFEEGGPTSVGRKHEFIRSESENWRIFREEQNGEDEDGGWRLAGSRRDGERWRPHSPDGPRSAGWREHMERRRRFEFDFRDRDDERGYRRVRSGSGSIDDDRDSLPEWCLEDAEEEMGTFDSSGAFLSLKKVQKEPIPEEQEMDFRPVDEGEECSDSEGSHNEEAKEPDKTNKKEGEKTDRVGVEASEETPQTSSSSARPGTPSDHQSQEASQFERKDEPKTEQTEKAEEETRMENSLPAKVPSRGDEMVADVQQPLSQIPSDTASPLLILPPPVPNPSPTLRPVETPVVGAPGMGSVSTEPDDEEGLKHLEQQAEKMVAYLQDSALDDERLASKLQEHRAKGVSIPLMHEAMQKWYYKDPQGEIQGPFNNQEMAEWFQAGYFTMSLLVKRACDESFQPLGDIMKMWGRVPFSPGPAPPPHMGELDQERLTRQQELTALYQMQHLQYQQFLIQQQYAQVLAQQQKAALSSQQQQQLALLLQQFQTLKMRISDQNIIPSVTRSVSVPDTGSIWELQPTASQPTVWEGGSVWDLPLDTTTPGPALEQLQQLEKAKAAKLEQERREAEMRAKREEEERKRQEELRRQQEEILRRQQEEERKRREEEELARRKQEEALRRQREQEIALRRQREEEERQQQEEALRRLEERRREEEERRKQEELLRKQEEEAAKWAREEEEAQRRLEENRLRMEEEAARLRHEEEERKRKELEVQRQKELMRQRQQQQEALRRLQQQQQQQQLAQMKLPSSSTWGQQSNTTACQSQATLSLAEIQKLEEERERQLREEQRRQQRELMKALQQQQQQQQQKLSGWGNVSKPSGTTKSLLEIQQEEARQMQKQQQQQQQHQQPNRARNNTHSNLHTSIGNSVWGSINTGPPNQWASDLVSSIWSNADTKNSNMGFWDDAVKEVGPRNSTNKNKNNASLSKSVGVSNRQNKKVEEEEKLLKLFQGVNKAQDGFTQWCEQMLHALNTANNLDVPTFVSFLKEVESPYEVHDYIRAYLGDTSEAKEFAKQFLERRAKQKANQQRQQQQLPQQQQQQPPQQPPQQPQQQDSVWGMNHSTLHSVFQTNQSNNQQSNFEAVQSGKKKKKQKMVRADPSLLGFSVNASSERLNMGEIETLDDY

T3: FKBP3 109-224 FKBP_C (domain begin residue: 109, domain end residue: 224), Q00688
T3 chain: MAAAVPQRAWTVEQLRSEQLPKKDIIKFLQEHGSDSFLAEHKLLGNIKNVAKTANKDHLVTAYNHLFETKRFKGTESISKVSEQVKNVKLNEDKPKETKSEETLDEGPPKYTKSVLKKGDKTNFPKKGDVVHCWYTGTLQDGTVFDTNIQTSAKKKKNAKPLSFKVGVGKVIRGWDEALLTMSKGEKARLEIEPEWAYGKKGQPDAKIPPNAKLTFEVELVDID

T4: FRS3 12-117 IRS (domain begin residue: 12, domain end residue: 117), O43559
T4 chain: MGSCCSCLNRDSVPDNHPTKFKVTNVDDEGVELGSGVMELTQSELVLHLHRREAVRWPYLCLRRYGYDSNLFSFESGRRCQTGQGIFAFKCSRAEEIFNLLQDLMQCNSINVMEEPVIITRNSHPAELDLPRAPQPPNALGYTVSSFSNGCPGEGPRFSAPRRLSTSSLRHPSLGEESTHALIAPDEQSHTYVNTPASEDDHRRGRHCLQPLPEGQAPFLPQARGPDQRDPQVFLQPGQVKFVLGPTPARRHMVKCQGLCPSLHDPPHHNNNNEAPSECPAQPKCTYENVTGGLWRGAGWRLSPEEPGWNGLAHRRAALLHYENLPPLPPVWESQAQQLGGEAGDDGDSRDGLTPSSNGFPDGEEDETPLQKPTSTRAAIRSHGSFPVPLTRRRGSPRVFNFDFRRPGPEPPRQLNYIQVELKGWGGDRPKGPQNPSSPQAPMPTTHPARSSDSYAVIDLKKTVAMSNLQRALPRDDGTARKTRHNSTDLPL

T5: GIGYF1 448-540 GYF (domain begin residue: 448, domain end residue: 540), O75420
T5 chain: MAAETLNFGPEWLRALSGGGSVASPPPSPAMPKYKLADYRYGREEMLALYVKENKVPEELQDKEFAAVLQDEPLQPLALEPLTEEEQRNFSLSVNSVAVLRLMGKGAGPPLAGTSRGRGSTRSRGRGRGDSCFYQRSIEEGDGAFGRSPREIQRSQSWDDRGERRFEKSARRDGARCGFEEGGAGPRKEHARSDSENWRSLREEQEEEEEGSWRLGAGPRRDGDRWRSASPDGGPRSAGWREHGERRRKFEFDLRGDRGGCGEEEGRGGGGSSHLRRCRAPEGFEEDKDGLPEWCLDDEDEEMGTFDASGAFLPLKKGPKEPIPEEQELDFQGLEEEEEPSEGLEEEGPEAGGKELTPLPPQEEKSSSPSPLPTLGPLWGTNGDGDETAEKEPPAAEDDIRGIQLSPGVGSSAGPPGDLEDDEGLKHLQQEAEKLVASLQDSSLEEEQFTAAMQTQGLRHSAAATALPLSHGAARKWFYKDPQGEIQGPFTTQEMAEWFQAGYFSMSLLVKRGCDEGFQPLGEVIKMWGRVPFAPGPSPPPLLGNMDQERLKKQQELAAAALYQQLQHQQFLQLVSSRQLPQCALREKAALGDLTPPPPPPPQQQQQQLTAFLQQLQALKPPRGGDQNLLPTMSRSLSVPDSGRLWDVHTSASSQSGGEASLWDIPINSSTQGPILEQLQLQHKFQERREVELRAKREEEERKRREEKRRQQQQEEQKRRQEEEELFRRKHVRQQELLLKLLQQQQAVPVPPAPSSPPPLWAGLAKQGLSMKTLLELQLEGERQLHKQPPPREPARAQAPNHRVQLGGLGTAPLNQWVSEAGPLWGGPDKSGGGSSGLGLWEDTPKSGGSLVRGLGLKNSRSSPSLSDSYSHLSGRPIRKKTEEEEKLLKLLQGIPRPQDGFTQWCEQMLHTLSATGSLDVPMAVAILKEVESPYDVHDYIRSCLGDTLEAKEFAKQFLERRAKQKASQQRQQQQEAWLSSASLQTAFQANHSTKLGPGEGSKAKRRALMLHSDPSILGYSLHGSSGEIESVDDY

T6: SPRED2 1-124 WH1 (domain begin residue: 1, domain end residue: 124), Q7Z698
T6 chain: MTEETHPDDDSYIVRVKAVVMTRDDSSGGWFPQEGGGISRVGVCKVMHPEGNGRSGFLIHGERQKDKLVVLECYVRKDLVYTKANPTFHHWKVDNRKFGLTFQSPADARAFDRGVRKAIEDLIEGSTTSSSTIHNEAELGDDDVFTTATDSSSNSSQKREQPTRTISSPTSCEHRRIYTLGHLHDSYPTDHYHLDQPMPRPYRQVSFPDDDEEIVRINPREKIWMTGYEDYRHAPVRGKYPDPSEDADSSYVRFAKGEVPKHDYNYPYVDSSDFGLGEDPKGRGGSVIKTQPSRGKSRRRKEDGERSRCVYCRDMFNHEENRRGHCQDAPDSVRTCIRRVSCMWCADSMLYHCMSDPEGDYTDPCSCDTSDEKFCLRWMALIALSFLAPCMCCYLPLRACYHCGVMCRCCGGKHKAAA

T7: GNA14 2-355 G-alpha (domain begin residue: 2, domain end residue: 355), O95837
T7 chain: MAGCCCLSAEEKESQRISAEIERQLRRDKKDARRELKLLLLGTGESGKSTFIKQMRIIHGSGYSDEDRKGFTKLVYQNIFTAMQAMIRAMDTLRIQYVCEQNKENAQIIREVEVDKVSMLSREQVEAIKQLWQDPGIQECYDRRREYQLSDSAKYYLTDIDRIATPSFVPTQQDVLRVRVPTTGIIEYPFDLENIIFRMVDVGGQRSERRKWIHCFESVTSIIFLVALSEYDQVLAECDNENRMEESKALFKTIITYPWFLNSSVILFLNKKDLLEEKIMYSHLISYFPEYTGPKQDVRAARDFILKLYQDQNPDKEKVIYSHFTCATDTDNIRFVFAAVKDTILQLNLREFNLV

The target of the first experiment is T1, GGA1 1-157 VHS (domain begin residue: …. Put plainly: phage ELISA signal ratio (GST-PRM binding over GST background); higher = stronger binding of peptide-phage to the PRM. An outline of the steps:
(§1)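 Approximately 48 individual clones from selection rounds 4 and 5 were tested by phage ELISA, and those scoring positive were sequenced. They came from five rounds of selecting an M13 phage library of randomized, cysteine-free, glycine-flanked hexadecapeptides on the gene-8 major coat protein against human peptide recognition domains fused to the C-terminus of glutathione S-transferase (GST) in 96-well plates. Each figure in the table is the ELISA signal on the GST-domain fusion relative to the signal on GST alone.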
In general terms: An ELISA detects its analyte on a solid surface through an enzyme-linked reagent.
As for VNNQWDNDVPMLSMFA, the “phage ELISA signal ratio” value is 16.4.

With GEMDDPMMHFSWVAMW, the “phage ELISA signal ratio” value turned out to be 12.6.

For the molecule TMHHDDQLLDLYSVRK, the “phage ELISA signal ratio” value stood at 18.5.

As to WGHYEEDQMFVFMDHE, the “phage ELISA signal ratio” value turned out to be 19.8.

Take PQIQWYMDDILLVPTI: the “phage ELISA signal ratio” value stood at 15.5.

The target in the next experiment is GGA3 1-153 VHS (domain begin residue: 1, domain end residue: 153). Described as above. The procedure, abridged: as §1
For HLDQPPWWTLQEWASH, the “phage ELISA signal ratio” value was 12.2.

For PDTELIDVHQWRTSQW, the “phage ELISA signal ratio” value came to 22.1.

In the case of QHLWHWEDTDYYEWSE, the “phage ELISA signal ratio” value worked out at 20.1.

Take WHGQEADDVQMLWHWS: the “phage ELISA signal ratio” value was determined as 5.39.

In the case of MDWTILDFPYQNWPRS, the “phage ELISA signal ratio” value was 13.9.

On to EMDVEMWFPHFMNHSF, for which the “phage ELISA signal ratio” value was determined as 34.5.

On to HSQWWVGPEQPWGQVQ, for which the “phage ELISA signal ratio” value was 12.2.

As to MEPFTTWDQLPWWMQE, the “phage ELISA signal ratio” value is 12.9.

Turning to QAWDWGIYIDDWAQPL, the “phage ELISA signal ratio” value was determined as 10.6.

Take EVWWQGPEEDWMQTYL: the “phage ELISA signal ratio” value turned out to be 11.9.

A further experiment deals with GGA3 579-723 Alpha_adaptinC2 (domain begin residue: 579, domain end residue: 723). The description is as above. An outline of the steps:
as §1
Consider IQWNDMDFENLSGWWG, for which the “phage ELISA signal ratio” value was 4.03.

WEDWMEDWRQWEEPRK: the “phage ELISA signal ratio” value is 31.4.

The target in the next experiment is T2, GIGYF2 507-602 GYF (domain begin …. The experiment is described as above. The procedure, abridged: as §1
With TPPGYTMLMKEHSARH, the “phage ELISA signal ratio” value stood at 20.5.

Turning to SEVHPPGFAQEHHIMQ, the “phage ELISA signal ratio” value came out at 23.9.

Consider QRPPGNWGEVTQVPIL, for which the “phage ELISA signal ratio” value turned out to be 9.77.

With NYPNHPPGYEKWFQTM, the “phage ELISA signal ratio” value was found to be 26.6.

Consider NMFMPPGFAPQQVQMH, for which the “phage ELISA signal ratio” value amounted to 13.9.

The next experiment has as its target T3, FKBP3 109-224 FKBP_C (domain begin …. The description is as above. The procedure, abridged: as §1
For the molecule EEWKPHPEEGMGVFLV, the “phage ELISA signal ratio” value was 13.

The target of the next experiment is T4, FRS3 12-117 IRS (domain begin residue: …. Described as above. The procedure, abridged: as §1
For the molecule PQGTWFTIIQEPSQHD, the “phage ELISA signal ratio” value came out at 5.78.

For SRWVQIMHNGEETDSY, the “phage ELISA signal ratio” value came out at 16.9.

In another experiment the target is T5, GIGYF1 448-540 GYF (domain begin …. The description is as above. An outline of the steps:
as §1
With TIDTPPGFPTSQHEGM, the “phage ELISA signal ratio” value is 16.8.

SAPPGYQTGLLMAEYR: the “phage ELISA signal ratio” value amounted to 7.85.

Another experiment concerns the target T6, SPRED2 1-124 WH1 (domain begin residue: …. The experiment is described as above. The procedure, abridged:
as §1
For the molecule SAPPGYQTGLLMAEYR, the “phage ELISA signal ratio” value was 3.46.

A further experiment addresses T7, GNA14 2-355 G-alpha (domain begin …. The experiment is described as above. An outline of the steps:
as §1
With QPDQIRFGPYISFSAI, the “phage ELISA signal ratio” value was 24.3.
